Laboratory results from the supplement of paper PMC6555819.

What follows are sequences tested on FXR:RXRa (NR concentration 270 nM, RXRa partner concentration 90 nM) (assay: PBM binding z-score (relative to random genomic background probes); higher = stronger binding; sequences stand for … in GC…GCGATTGACAGCGTAGAATGAAGG).
Summary of the method: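 Regression normalization was applied to scanned fluorescence from custom Agilent 4×180K protein-binding microarrays. Before scanning, arrays were incubated 1 h with ligand-free nuclear receptor dimers, and binding was detected with antibodies against each partner (one per run). Binding z-scores use the random background probes as reference.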
Work on TCTTGTTGATCAAGCAGGTTAAGAAAGCCTGAGT yielded a PBM binding z-score of 0.36. For CCGAGTAGGTTATGGGGCCTTCAGGCAACGGTGA, the PBM binding z-score was 0.0359. In the case of TCTCGGAGGACGCGAAAGGTCAGAGCTCGACATC, the PBM binding z-score is reported as 2.41. Work on TAGCCTAGGTCAGATTGGGCCAGTATACGCTATA yielded a PBM binding z-score of 2.65. With GATATTAGTTGAAAGGGCAACCGAATGATTCTCG the PBM binding z-score was 0.693. GGAACGAGGGCAAGCTGATAGCAGAGTTTGATGG showed a PBM binding z-score of 0.351. For CCGACTGGGGCACGGTTACCATAACGCACAGCCA, the PBM binding z-score was -0.15. In the case of GCAGACAGGTGGAACGCAGGTAACTCAGGGTGGC, the PBM binding z-score is reported as -0.427. With AGAATGAGGCTATACGTAGATCAGGGAAGAAAGT the PBM binding z-score was -0.393. With CCAGACAGGTGAGAAGGTACCTCAGCCTCGATTA the PBM binding z-score was -0.184. Work on GCTAGCAGGCCATTTGCGTCACTCAATGACGGGC yielded a PBM binding z-score of -0.489. Sequence ATCGAAAGTTCGACGAGGTGAGTATACACCGTTT has a PBM binding z-score of 0.939. In the case of CCTCAGAGGACAACAGGAGGTCAGAGCTGCCAGA, the PBM binding z-score is reported as 1.05. In the case of CGTCAAAGTTCAACTAAGGTAACGTACAGCACGC, the PBM binding z-score is reported as 7.43. In the case of GAAACAGGGTCAAGGCCAGAGTACGCGTATTGAT, the PBM binding z-score is reported as 7.06. For GCTTGTAGATCAAGGTTAAGAACGACTAAGCTAA, the PBM binding z-score was 0.0945. In the case of TCTTGTAGATCAAAGGTTAAGAATGCCGAAGCCT, the PBM binding z-score is reported as 2.11. Sequence GCTTGTAGTTCAAGGTTAAGAAAGACTAAGCTAA has a PBM binding z-score of 1.52.
